The supplement of paper PMC6555819

Each sequence was assayed on PPARg:RXRa 30nM:10nM, anti-RXR (NR concentration 30 nM, RXRa partner concentration 10 nM) (assay: PBM binding z-score (relative to random genomic background probes); higher = stronger binding; sequences stand for … in GC…GCGATTGACAGCGTAGAATGAAGG).
Summary of the method: (§1)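 Ligand-free nuclear receptor dimers were bound for 1 h to custom Agilent 4×180K protein-binding microarrays. Detection used antibodies against each partner (one per run). Binding z-scores rest on regression-normalized fluorescence, with random background probes as the reference.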

First: GGAACGATGGCAAAGTTGATAGCATCTGTCGACG
Second: CCTATTAGTTGACCATAAGGGCAACCAAAGCTCG
The PBM binding z-score of the first is higher: 1.16 for the first, 0.262 for the second.

Compared with TCATATAGGTAAATGCTAGCTGAAAGTCCGATCT, GCTAGCAGGCCATTTGGGTCACTCATTGACGGGC is lower in PBM binding z-score: 3.71 for the first, -0.512 for the second.

Compared with GGAACGGGGGCAAAGTTGATAGCATCTGTCGACG, TTACCAAGGTGAGCTGAGGTCGTTGGTCCAACTC is lower in PBM binding z-score: 9.53 for the first, -0.5 for the second.

First: CCTTGGAGGACAGAAGGTCAGAGCTGTCCGCTTT
Second: CGATCTAGGTCAGAACAGGACAGTGAAGGATGAT
The PBM binding z-score of the first is lower: 0.178 for the first, 1.41 for the second.

First: TAGCCTAGGTCATGCGCGCCAGTATAGTGTCGGC
Second: GCTGCTAGGTCAGCTTGGTCAGCTAACGGGTACG
The PBM binding z-score of the first is higher: 0.197 for the first, -0.549 for the second.

Compared with ACTATTAGTTTAGACGAGGGCAACCGATAGGTTG, TCTTGTAGATCAGCAGGAGGTTAAGAAAGATCGA is higher in PBM binding z-score: -0.0368 for the first, 2.16 for the second.

Going from GCTAGCAGGCCATTGGGGTCACTCAATGACGGGC to ACAGACAGGTGAAGAAGGTAACTCAGGCTATCAT, the PBM binding z-score falls from 0.521 to 0.0156.

Compared with TCTTGTAGATCACAGGTTAAGAAAGCCGAAGCCT, CCTAGTTGGTCAAGGTCACACACGCTATAGGTAC is lower in PBM binding z-score: 3.81 for the first, 1.66 for the second.

Going from TAGCCTAGGTCATTCAGGGTCCAGTATAGAAAGC to CAAACTAGGTCAGGAGGTCAAAGTCCGCTTCCCG, the PBM binding z-score rises from 0.487 to 5.95.

What follows are sequences tested on PPARg:RXRa 90nM:30nM, anti-RXR (NR concentration 90 nM, RXRa partner concentration 30 nM) in the same assay as above.
Summary of the method: as §1

First: CCTACTGGGCCATTCAGAGGTCAGTGATCATATG
Second: CCTCGGAGGACAACAGGAGGTTAGAGCTGCCAGA
The PBM binding z-score of the first is higher: 1.29 for the first, -0.982 for the second.

First: TGAATCAGGTTAAAGATCAGGGAACGTGGCGTCG
Second: CGTCCATGGTCAGCAGGTCAGTGAAAGCGACGTG
The PBM binding z-score of the first is higher: 6.34 for the first, -0.464 for the second.

Going from GCGACTGGGGCCAAGCAGGTTACCATAAGGTTGG to CTGGAAAGGTCGGTTGAGGTGAGTATACGGATAA, the PBM binding z-score rises from -0.642 to 0.424.

First: TCATATAGGTAAAGGTCAAAGTCGAACGATATGA
Second: ACAGACAGGTGATGGAGGTAACTCAGGCTATCAT
The PBM binding z-score of the first is higher: 7.15 for the first, -0.291 for the second.

Compared with TTACCAAGGTGAGCTGAGGACGTTGATCCAACTC, TCTAGTTGGTCAAAGGTCACACACTCGAAATGCG is higher in PBM binding z-score: -0.212 for the first, 12.2 for the second.

First: ACTAGCAGGCCAAGGGTAACTCAAGATTAGTCCG
Second: CGTCCCAGGTCAAAGGTCAGTGAAGAGATGACGG
The PBM binding z-score of the first is lower: 4.78 for the first, 9.26 for the second.

Going from GCGACTAGGGCAAAGCAGGTTACCATAAGGTTGG to ATCTCTAGGCAACCAAGTTCAGTGAATGCCGAAC, the PBM binding z-score falls from 0.722 to 0.0136.

Going from GCATATAGGAAATACAAGGTGAAAGTCCGATTGT to ATCTCTAGGTAACCAAGTTCAGTTAATGCCGAAC, the PBM binding z-score falls from 0.81 to 0.659.

Going from GCGACTGGGGCAAAGCAGGGTACCATAAGGTTGG to CTACCAAGGTGAACAAGGTTGTTGATTACTATTC, the PBM binding z-score rises from 0.227 to 0.615.

Compared with CCTGCTAGGTCAATTGTCAGCTAAAGCAGCTCGC, GCTCGGAGGACAAGGTCATAGCTTTGTCCGTAGA is higher in PBM binding z-score: 1.54 for the first, 2.08 for the second.

Compared with ACTCGGAGGAAAAAGGTCAGAGCTACGCCAGTGA, TCTCGGAGGACACGAAGGTCAGAGCGTTCCAGAG is lower in PBM binding z-score: 2.74 for the first, 2.05 for the second.

First: GGAACGATGGCAAAGTTGATAGCATCTGTCGACG
Second: CCTATTAGTTGACCATAAGGGCAACCAAAGCTCG
The PBM binding z-score of the first is higher: 2.88 for the first, 0.51 for the second.

Compared with TCATATAGGTAAATGCTAGCTGAAAGTCCGATCT, GCTAGCAGGCCATTTGGGTCACTCATTGACGGGC is lower in PBM binding z-score: 2.81 for the first, -0.18 for the second.

Compared with GGAACGGGGGCAAAGTTGATAGCATCTGTCGACG, TTACCAAGGTGAGCTGAGGTCGTTGGTCCAACTC is lower in PBM binding z-score: 9.94 for the first, 0.00719 for the second.

Going from CCTTGGAGGACAGAAGGTCAGAGCTGTCCGCTTT to CGATCTAGGTCAGAACAGGACAGTGAAGGATGAT, the PBM binding z-score rises from 1.81 to 2.78.

First: TAGCCTAGGTCATGCGCGCCAGTATAGTGTCGGC
Second: GCTGCTAGGTCAGCTTGGTCAGCTAACGGGTACG
The PBM binding z-score of the first is higher: 1.79 for the first, -0.0941 for the second.

Compared with ACTATTAGTTTAGACGAGGGCAACCGATAGGTTG, TCTTGTAGATCAGCAGGAGGTTAAGAAAGATCGA is higher in PBM binding z-score: -0.045 for the first, 1.74 for the second.

Compared with GCTAGCAGGCCATTGGGGTCACTCAATGACGGGC, ACAGACAGGTGAAGAAGGTAACTCAGGCTATCAT is lower in PBM binding z-score: 2.17 for the first, -0.0588 for the second.

Going from TCTTGTAGATCACAGGTTAAGAAAGCCGAAGCCT to CCTAGTTGGTCAAGGTCACACACGCTATAGGTAC, the PBM binding z-score falls from 4.64 to 3.2.

Going from TAGCCTAGGTCATTCAGGGTCCAGTATAGAAAGC to CAAACTAGGTCAGGAGGTCAAAGTCCGCTTCCCG, the PBM binding z-score rises from 1.23 to 7.43.
